In the library only some 8.3% were active in any assay of this set; here they are far more common.
HCV inhibitor: blocks hepatitis C virus | AID 651820 | Huh7.5.1 HCVcc-Cre infection, luciferase reporter, 44 h | Potency, µM (series often up to 41.8 µM), most hits filed as inhibitors | 340,000 tested, 3.4% active
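Reporter virus HCVcc-Cre (~0.5 moi) infects cells exposed to compound; seeding density 1,000 cells/well with 4 h settling beforehand. Luminescence, 15 sec read, taken 44 h post-infection following a 15 min RT substrate incubation.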
FBPA Giardia inh: Giardia lamblia aldolase inhibition; 290,000 tested, 0.71% active; Potency, µM (doses to about 59.6 µM), most hits filed as inhibitors; purified Giardia FBPA; AID 2451; note: nearly all actives have a fitted effect of over 55% in size
Target sequence (A8B2U2 whole entry, looked up): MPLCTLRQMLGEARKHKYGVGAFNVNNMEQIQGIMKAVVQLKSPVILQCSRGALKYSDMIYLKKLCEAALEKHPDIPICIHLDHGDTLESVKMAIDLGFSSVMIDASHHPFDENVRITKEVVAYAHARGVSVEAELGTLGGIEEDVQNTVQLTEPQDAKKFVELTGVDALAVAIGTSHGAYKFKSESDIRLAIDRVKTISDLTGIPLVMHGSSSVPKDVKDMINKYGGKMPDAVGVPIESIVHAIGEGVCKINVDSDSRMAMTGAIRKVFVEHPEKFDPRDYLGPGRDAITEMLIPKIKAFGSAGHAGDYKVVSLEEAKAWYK
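Giardia FBPA (40 nM reagent) was preincubated 10 min at RT with compound (up to 57.5 uM final), then substrate plus GAPDH/TPI/NAD/arsenate coupling system with diaphorase/resazurin was added; resorufin fluorescence (525/598 nm) was read after 20 min.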
FMDV inh: foot and mouth disease virus antiviral activity; FMDV antiviral cell-based qHTS; Potency, µM (series often up to 57.9 µM), actives largely listed as inhibitors; 410,000 tested, 1.2% active; AID 1159524; calls by dose curve; tested in HEK293T cells; note: read-out not given here; nearly all actives have a fitted effect of over 45% in size
LASV entry inh: Lassa virus entry inhibition | Lassa virus pseudotype entry inhibition, cell reporter | Potency, µM (titrated, usually from 37.9 µM), usual class: inhibitors | 300,000 tested, 1.2% active | AID 540256; calls by dose curve; tested in HEK293 cells; note: nearly all actives have a fitted effect of over 50% in size
HCMV inh: inhibitors of human cytomegalovirus. 410,000 tested, 4.5% active. activity change, negative = inhibition, % at 57.5 µM. HFF cells, HCMV-luciferase reporter, 72 h; active compounds read low; in the data active = activity change below about -60%; inconclusive = no clear call, values can overlap the other calls; inactive = above about -39%
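Luciferase read-out from HCMV-luciferase-infected HFFs (MOI 1 PFU/cell) 72 h post infection at 37C; compounds added after 16 h cell attachment; activity normalized between buffer-only basal and Salinomycin (10uM) inhibitor controls.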
Marburg entry inh: Marburg virus entry inhibition. 300,000 tested, 1.8% active. Potency, µM (top dose mostly 37.8 µM), actives largely listed as inhibitors. AID 540276. Marburg virus pseudotyped entry inhibition, cell reporter; calls by dose curve; tested in HEK293 cells
A number is an active result; - = inactive; ? = inconclusive; . = not tested or not shown; + = active, no number; ! = a repeat was not active; [ ] = remark or other dose. Unless noted, calls come from the whole dose curve; as a rule, active = well fitted curve in the direction sought with a large enough effect; inconclusive = small, poorly fitted or top-dose-only effect, or another doubt; inactive = no such curve, though single readings can be large; an effect the other way counts as inactive or inconclusive.

SMILES	HCV inhibitor	FBPA Giardia inh	FMDV inh	LASV entry inh	HCMV inh	Marburg entry inh
Cc1cc2c(c(=O)o1)[C@H]1O[C@](c3ccsc3)(Cc3ccccc31)O2	.	.	.	.	.	-
Cn1c(=O)n(CCc2ccccc2)c(=O)c2c1ncn2Cc1ccccc1	?	-	-	?	-	?
Cc1c(F)c(F)c(COC(=O)C2C(/C=C(\Cl)C(F)(F)F)C2(C)C)c(F)c1F (centres undefined)	.	-	.	.	.	.
Cc1ccc(/C=N/Nc2nnc(Cl)c3ccccc23)cc1	-	-	?	?	-	10µM
O=C(CNc1cccc(Br)c1)Nc1ccc(S(=O)(=O)N2CCCCC2)cc1	.	.	-	.	-	.
COCCNC(=O)CN1C(=O)c2cccnc2Oc2ccc(Cl)cc21	.	.	-	-	+	.
COc1ccc(/C=c2\sc3nc(=O)c(C)nn3c2=O)c(OC)c1	-	-	-	.	-62	.
C=CCOc1c(Cl)cc(CNCCCN2CCOCC2)cc1OC	?	?	-	-	-	10µM
C[C@H](O)c1n(C)c(Cl)c[n+]1C	.	.	.	.	.	-
Cc1ccc(CN2CCN(Cc3c(C)nn(C(C)C)c3C)CC2CCO)o1 (centres undefined)	-	-	-	.	-98.6	.
CCC(Cc1ccccc1)NC(=O)c1ccc2nc(N3CCC(C)CC3)sc2c1 (centres undefined)	.	.	?	-	-	?
CCN(C[C@H]1N[C@@](Cc2ccccc2)(C(=O)OC)[C@H]2C(=O)N(Cc3ccccc3)C(=O)[C@@H]12)S(=O)(=O)c1ccc(C)cc1	7.08µM	.	?	.	-	.
NC(=NC1CCCCC1)c1ccc(Cl)cc1	-	-	1.4µM	-	-	?
Cc1ccc(CNc2nc3ccccc3s2)s1	-	-	-	6.3µM	-	?
O=C(c1ccccc1)N1CCc2ccccc21	-	-	-	-	-	-
O=C(CCC(=O)N/N=C/c1ccco1)N/N=C/c1ccco1	-	-	-	-	-	?
COc1ccc(Nc2oc(-c3ccc(Cl)cc3)nc2C#N)cc1	?	-	-	-	-	?
Cc1ccc(/C=C2\C(=O)ON=C2c2ccccc2)o1	-	-	-	-	?	-
NC(Cc1cnc[nH]1)C(=O)Nc1ccc2ccccc2c1 (centres undefined)	.	-	-	.	.	.
Cc1ccc(Cl)cc1-n1c(CCC(=O)O)ccc1-c1cccs1	.	.	-	-	-	-
CCc1ccccc1NC(=S)N1CCN(c2ccccn2)CC1	-	-	?	?	-102.4	-
C(=N\Nc1nncc2ccccc12)/c1ccccc1	-	-	-	?	-	-
COc1ccc(CCNCc2ccccc2F)cc1OC	-	-	-	-	-	-
Cc1ccc2[nH]c(=O)c(CN(Cc3ccco3)S(=O)(=O)c3c(C)ccc4nsnc34)cc2c1	7.1µM!	-	.	?	-	?
OC[C@H]1O[C@H](c2ccccc2)C=C[C@H]1OCc1cccc(Br)c1	.	.	.	.	.	-
SMILES	HCV inhibitor	FBPA Giardia inh	FMDV inh	LASV entry inh	HCMV inh	Marburg entry inh
CCCOc1ccc(S(=O)(=O)N2CCN(C)CC2)c2ccccc12	-	-	-	-	-61.0	-
C=CCNC(=O)/C(C#N)=C\c1cc(Cl)c(O)c(OCC)c1	-	?	-	-	-	-
Cc1c(C(=O)N2CC3CCC2C3)sc2ncnc(NCc3ccco3)c12 (centres undefined)	.	.	-	.	.	.
c1ccc2c(c1)CCN(c1nc3cc4c(cc3s1)OCCO4)C2	?	?	7.9µM	4.6µM	-90	?
CCC[C@H]1[C@@H](NC(=O)Nc2ccc(C(F)(F)F)cc2)CC[C@@]23CCCN2C(=O)CCC[C@@H]13	.	.	.	.	-	.
CCN(CC)c1ccc(/C=C/c2ccc3ccc(OC)cc3[n+]2CC)cc1	2.2µM	-	7.9µM	.	-97	.
CC1=C(C(=O)Nc2ccccn2)C(c2ccccc2)n2ncnc2N1 (centres undefined)	-	-	-	-	-	-
Cc1ccc(-c2nc(S(=O)(=O)c3ccc(C)cc3)c(SCC(=O)NC3CCCCC3)o2)cc1	.	.	-	-	-	-
O=C(NCc1ccc(F)cc1)c1ccc(N2CCc3ccccc32)c([N+](=O)[O-])c1	?	-	?	18µM	?	?
O=Cc1c(-c2ccc(F)cc2)nc2ccccn12	-	-	-	-	-	-
COc1ccc(C(=O)N2c3ccc(C)cc3C(C)(c3ccccc3)CC2(C)C)cc1 (centres undefined)	.	.	?	-	-71	.
CCOc1ccc(C(=O)Nc2ccccc2OCc2cc(=O)n3ccccc3n2)cc1	.	.	-	-	-	.
Cc1c(CC(=O)NCCc2ccc(Cl)cc2)c(=O)oc2c(C)c3occ(C(C)(C)C)c3cc12	.	.	-	-	-68	-
CN(C)c1ccc(/C=N/Nc2nncc3ccccc23)cc1	-	-	7.9µM	?	-	?
COc1ccc2cc3c(N)nn(C(=O)C4CCC(C(C)(C)C)CC4)c3nc2c1 (centres undefined)	-[8.37 µM]	-	-	-	-79	-
O=C(CCl)NN1C(=O)NC2(CCCCC2)C1=O	-	-	-	.	-	.
C=CC(C)(O)CC1[C@@]2(C)CCCC(C)(C)C2CC[C@]1(C)O (some centres undefined)	.	-	-	.	.	.
CCOC(=O)C1CCCN(C(=O)c2ccc3c(c2)N(Cc2cccc(Cl)c2)C(=O)c2ccccc2S3(=O)=O)C1 (centres undefined)	.	.	-	?	-63.5	.
CCn1nnnc1NCc1ccc(OCc2ccc(F)cc2Cl)c(OC)c1	?	-	-	?	-	10µM
O=[N+]([O-])c1ccc2c(c1)CCCO[C@]21O[C@H](CCO)C[C@H](O)[C@H]1O	.	.	.	.	-	.
COc1ccc(NC(=O)c2[nH]c(C)c(C(C)=O)c2C)cc1Cl	?	?	-	?	-	?
Cc1ccc(NC(=O)COC(=O)c2ccc3c(c2)NC(=O)C2CCCN32)cc1 (centres undefined)	10µM	-	-	-	-	-
CC(Oc1ccccc1)C(=O)Nc1ccc(C(=O)OCc2cc(=O)n3ccsc3n2)cc1 (centres undefined)	.	.	25µM	?	-	.
CC(=O)N1CCSc2ccc(S(=O)(=O)NCCc3ccc(C)cc3)cc21	?	.	-	7.94µM	-	?
CCN(CCCNC(=O)c1cc2c(=O)[nH]c3ccc(C)cc3c2s1)c1ccc(C)cc1	.	.	-	-	-	-
SMILES	HCV inhibitor	FBPA Giardia inh	FMDV inh	LASV entry inh	HCMV inh	Marburg entry inh
CN(C)CCCN(Cc1ccccc1)C(=S)Nc1cccc(C(F)(F)F)c1	11.2µM	-	-	?	-	?
CC(C)(C)OC(=O)N1CC=C2C(C#N)=C(N)C(C#N)(C#N)C(c3cccs3)C2C1 (centres undefined)	?	?	22.4µM	-	-	-
COc1ccc2cc3c(N)nn(C(=O)c4cccc([N+](=O)[O-])c4)c3nc2c1	-	-	-	?	-86	?
Cc1ccc(S(=O)(=O)Nc2cccc3cccnc23)cc1	?	-	28µM	?	-105	?
C=C(C)Cn1c(SCC(=O)Nc2ccccc2C)nc2sc3c(c2c1=O)CCCC3	.	.	-	-	-	-
CCOC(=O)C1(Cc2ccc(Cl)cc2)CCN(C(C)Cc2ccc(O)c(OC)c2)CC1 (centres undefined)	10µM	-	?	.	-63	.
Oc1ccc(C[C@H]2CNC(=S)N2CC2CCCN2C[C@H](Cc2ccc(O)cc2)N2C[C@H](Cc3ccccc3)N(CCc3ccccc3)C2=S)cc1 (some centres undefined)	4.5µM	.	-	.	-	.
